Assay outcomes as filed in PubChem.
The sample as a whole holds a higher share of hits than the screen did.
Dicer processing: inhibitors of Dicer pre-microRNA processing, primary screen, biochemical, cat-ELCCA, chemiluminescence; Endoribonuclease Dicer (Homo sapiens), Q9UPY3; cat-ELCCA pre-miR-21 Dicer processing; stronger effect = higher value; z-score at 25 µM; actives 6% (n = 47,000); AID 1347074, 2019; in the data active means z-score above about 3, passing the limit was not always enough;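 further: plate controls were vehicle for no effect and no enzyme for full effect; higher signal means more uncleaved substrate so more Dicer inhibition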
Starred values were filed as active, the others as inactive.

`Oc1ccccc1C1=NN2C(C1)c1cc(Br)ccc1OC2c1ccsc1` (stereo unspecified) gave Dicer processing 4.23*.
`NC(=O)CSc1nc2ccccc2n1CCO` gave Dicer processing 12.1.
For Cc1ccc(S(=O)(=O)N/N=C(/c2ccccc2)c2ccc(OCC(C)C)cc2)cc1 the results were Dicer processing -1.78.
Screening FC(F)(F)c1cnc(SCc2c(Cl)cccc2Cl)c(Cl)c1 returned Dicer processing 0.05.
Screening Nc1ccc(-c2nc3c(Cl)cccc3[nH]2)cc1 returned Dicer processing 1.69.
`N#Cc1c(-c2ccccc2)c(-c2ccccc2)nn(CC(=O)N/N=C/c2cccs2)c1=O` gave Dicer processing -0.43.
COc1ccc(C2/C(=C(/O)c3ccc(Br)cc3)C(=O)C(=O)N2CCO)cc1OC (stereo unspecified) was read as Dicer processing -2.09.
Screening Cc1cc2c(c(Sc3ccc(Cl)cc3)n1)C(=O)N(Cc1ccc(Cl)cc1Cl)C2=O returned Dicer processing -1.28.
Cc1ccc2nc(-c3ccc(C)c(NC(=O)c4ccc([N+](=O)[O-])o4)c3)oc2c1 was read as Dicer processing 4.11*.
For Cc1cc(C(F)(F)F)nc2cc(-c3ccc(Cl)cc3)nn12 the results were Dicer processing 0.22.
Screening C#CCOc1ccc(C2C3=C(CCCC3=O)NC3=C2C(=O)CCC3)cc1 returned Dicer processing 0.15.
Screening COc1cc2c(cc1OC)-c1c(C#N)c(-c3ccc4c(c3)OCO4)c(C(C)=O)n1CC2 returned Dicer processing 1.83.
C=CCc1cccc(CNc2nc3ccccc3n2CC)c1O was read as Dicer processing 6.91*.
Brc1ccc(-c2ccc(/C=C/c3nc4ccccc4o3)o2)cc1 was read as Dicer processing 8.17*.
Screening NC(=O)CN1C(=O)/C(=C\c2ccc(OCc3ccccc3)cc2)N=C1c1ccccc1 returned Dicer processing 1.77.
`O=C1CC(c2ccccc2Cl)c2c(n[nH]c2-c2ccccc2)N1` (stereo unspecified) gave Dicer processing -1.11.
Cc1cc(C)c(S(=O)(=O)Nc2cccc3ccc(C)nc23)c(C)c1 was read as Dicer processing -0.95.
For NNC(=O)CNC(=O)c1ccc(Br)cc1 the results were Dicer processing 4.75*.
`N#Cc1c(-c2ccc(Cl)c(Cl)c2)cc(-c2ccc(Cl)cc2)[nH]c1=O` gave Dicer processing 2.13.
Screening CC(=O)Nc1nc2ccc(Br)cc2s1 returned Dicer processing -3.01.
Screening Cc1csc(Nc2cccc3ccccc23)n1 returned Dicer processing 3.27*.
Cn1c2c(c(=O)n(C)c1=O)CN(Cc1ccc(F)cc1)CN2 was read as Dicer processing 4.31*.
CC(C)(C)c1ccc2c(c1)CN(Cc1ccccc1)CO2 was read as Dicer processing 2.6.
O=c1oc2ccc(NS(=O)(=O)c3ccc(Cl)cc3)cc2s1 was read as Dicer processing 9.77*.
Screening O=C(N1CCN(CCO)CC1)N1c2ccccc2C=Cc2ccccc21 returned Dicer processing -0.57.
N#Cc1nc(COc2cccc(Cl)c2)oc1NCc1cccnc1 was read as Dicer processing 3.79*.
Screening N#Cc1c(NC(=O)c2ccc(Cl)cc2)sc2c1CCCC2 returned Dicer processing 1.44.
`CCOc1ncnc2c1sc1nc(N3CCOCC3)c3c(c12)CCCC3` gave Dicer processing 1.38.
`C=CCSc1nnc2c(n1)OC(c1ccco1)N(C(C)=O)c1ccccc1-2` (stereo unspecified) gave Dicer processing -0.21.
`CSc1scc2c1/C(=N/OC(=O)Nc1ccc(Cl)cc1)CC(C)(C)C2` gave Dicer processing 0.6.
`Cc1cc(=O)[nH]c(SCc2cccc(Oc3ccccc3)c2)n1` gave Dicer processing -0.26.
Screening COc1ccc(OC)c(C2Nc3c(C)cccc3-c3cc(C)nn32)c1 (stereo unspecified) returned Dicer processing -1.33.
For Cc1ccc(C2Sc3ccccc3N=C3c4ccccc4OCC32)cc1 (stereo unspecified) the results were Dicer processing -2.91.
`CSCCC1Oc2ccccc2C2CC(c3cc(C)ccc3O)=NN12` (stereo unspecified) gave Dicer processing 0.58.
Screening O=C(CSc1nc2cc(Cl)c(Cl)cc2[nH]1)c1ccccc1 returned Dicer processing -0.13.
Cc1oc(-c2ccccc2)cc1C(=O)/C=C/N(C)C was read as Dicer processing 1.66.
`COC(=O)c1ccccc1NC(=S)OC` gave Dicer processing 0.06.
`COc1ccc(OC)c(CN2CCN(Cc3ccncc3)CC2)c1` gave Dicer processing 13.3.
For Oc1cccc(Nc2nc(-c3cccnc3)cs2)c1 the results were Dicer processing -0.29.
Screening O=C(c1ccncc1)N(c1ccc2oc(=O)sc2c1)S(=O)(=O)c1ccc(Br)cc1 returned Dicer processing 2.13.
COc1cc(/C=N/n2cnc3c(sc(=S)n3C)c2=O)ccc1O was read as Dicer processing -1.73.
For O=C1CC(Nc2ccc(Oc3ccccc3)cc2)C(=O)N1c1ccc(Cl)cc1 (stereo unspecified) the results were Dicer processing 0.04.
Cc1ccc2oc(=O)n(Cc3ccccc3OC(C)C)c2c1 was read as Dicer processing 5.1*.
